Hits are enriched below; roughly 10% of the tested compounds scored in any of these assays.
G9a inh – inhibitors of human histone lysine methyltransferase G9a; Q96KQ7; G9a H3K9 monomethylation, AlphaScreen, 2 h; Potency, µM (doses to about 102 µM), without a hit: at the top dose activity, negative = inhibition, usual class: inhibitors; 350,000 compounds, 8.8% hits; AID 504332; note: potency is the fitted concentration of half-maximal effect; % is set by controls: 0 for no effect and ±100 for the full control effect; nearly all actives have a fitted effect of over 75% in size
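Quantitative HTS format: methyltransferase activity on a biotin-tagged H3K9 peptide is measured by AlphaScreen, using a rabbit anti-monomethyl-H3K9 antibody with streptavidin donor and anti-IgG acceptor beads. Final levels are 20 nM enzyme, 500 nM peptide, 20 uM SAM; 2 h RT.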
Six1-Eya2 inh – Six1/Eya2 interaction inhibition | Q15475+O00167 | 360,000 compounds, 0.56% hits | AlphaScreen GST-Six1/His-Eya2 binding, biochemical; active compounds read low | activity change, % (no concentration beside the values); in the data active = activity change below about -65%; inconclusive = mostly about -30% to -63%; note: % is set by controls: 0 for no effect and ±100 for the full control effect
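AlphaScreen with GST-Six1 and His-Eya2 (5X mix: 250 nM and 500 nM), glutathione donor and nickel acceptor beads; buffer 50 mM Tris pH 8.0, 300 mM NaCl, 1 mM TCEP; 1 h at 37 C in the dark.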
BAZ2B inh – blocks human BAZ2B | AlphaScreen BAZ2B-H3K14Ac peptide displacement | Potency, µM (doses to about 114 µM), inactives show at the top dose activity change, negative = inhibition, most hits filed as inhibitors | 360,000 compounds, 4.4% hits; note: potency is the fitted concentration of half-maximal effect; % is set by controls: 0 for no effect and ±100 for the full control effect; nearly all actives have a fitted effect of over 60% in size
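Compounds, titrated to a top concentration of 110 uM, were incubated 30 min at room temperature with preformed BAZ2B/acetyl-K14 H3 peptide complex (50 nM each). Proximity signal was measured by AlphaScreen after 20 min with beads.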
CtBP-E1A blk – blocks the CtBP interaction with E1A; AlphaScreen GST-E1A/His-CtBP binding, 1536-well; active compounds read low; activity change, % (test concentration not listed); 340,000 compounds, 0.49% hits; in the data active = activity change below about -65%; inconclusive = mostly about -30% to -63%; note: % is set by controls: 0 for no effect and ±100 for the full control effect
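AlphaScreen with 125 nM GST-E1A and 125 nM His-CtBP (5X stocks) in Tris pH 8.0, 300 mM NaCl, BSA, Tween 20, TCEP. Compounds preincubated 2 h at 37 deg C, then glutathione donor/nickel acceptor beads added for 1 h at 37 deg C in dark.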
HP1b chromo inh – inhibitors of HP1-beta chromodomain binding to methylated histone tails. AlphaScreen HP1-beta / biotin-H3K9me3 peptide binding. Potency, µM (series often up to 114 µM), for inactives: at the top dose activity change, negative = inhibition, most hits filed as inhibitors. 390,000 compounds, 0.56% hits. AID 540317; note: potency is the fitted concentration of half-maximal effect; nearly all actives have a fitted effect of over 70% in size
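Compound inhibition of the preformed complex between 50 nM HP1-beta and 50 nM biotinylated H3K9me3 peptide was read by AlphaScreen. Buffer was PBS pH 7.4 with 0.01% Tween-20. Incubations ran 30 min at room temperature, with 10 ug/mL donor/acceptor beads.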
JMJD2A Tudor – inhibitors of human JMJD2A Tudor domain | AlphaScreen JMJD2A-Tudor / H3K4me3 peptide binding | Potency, µM (highest dose often 114 µM), for inactives: top-dose activity change, negative = inhibition, actives largely listed as inhibitors | 390,000 compounds, 4.4% hits | AID 504339; note: potency is the fitted concentration of half-maximal effect; % is set by controls: 0 for no effect and ±100 for the full control effect; nearly all actives have a fitted effect of over 50% in size
Target sequence (O75164 whole entry, looked up, the tested form may be a part): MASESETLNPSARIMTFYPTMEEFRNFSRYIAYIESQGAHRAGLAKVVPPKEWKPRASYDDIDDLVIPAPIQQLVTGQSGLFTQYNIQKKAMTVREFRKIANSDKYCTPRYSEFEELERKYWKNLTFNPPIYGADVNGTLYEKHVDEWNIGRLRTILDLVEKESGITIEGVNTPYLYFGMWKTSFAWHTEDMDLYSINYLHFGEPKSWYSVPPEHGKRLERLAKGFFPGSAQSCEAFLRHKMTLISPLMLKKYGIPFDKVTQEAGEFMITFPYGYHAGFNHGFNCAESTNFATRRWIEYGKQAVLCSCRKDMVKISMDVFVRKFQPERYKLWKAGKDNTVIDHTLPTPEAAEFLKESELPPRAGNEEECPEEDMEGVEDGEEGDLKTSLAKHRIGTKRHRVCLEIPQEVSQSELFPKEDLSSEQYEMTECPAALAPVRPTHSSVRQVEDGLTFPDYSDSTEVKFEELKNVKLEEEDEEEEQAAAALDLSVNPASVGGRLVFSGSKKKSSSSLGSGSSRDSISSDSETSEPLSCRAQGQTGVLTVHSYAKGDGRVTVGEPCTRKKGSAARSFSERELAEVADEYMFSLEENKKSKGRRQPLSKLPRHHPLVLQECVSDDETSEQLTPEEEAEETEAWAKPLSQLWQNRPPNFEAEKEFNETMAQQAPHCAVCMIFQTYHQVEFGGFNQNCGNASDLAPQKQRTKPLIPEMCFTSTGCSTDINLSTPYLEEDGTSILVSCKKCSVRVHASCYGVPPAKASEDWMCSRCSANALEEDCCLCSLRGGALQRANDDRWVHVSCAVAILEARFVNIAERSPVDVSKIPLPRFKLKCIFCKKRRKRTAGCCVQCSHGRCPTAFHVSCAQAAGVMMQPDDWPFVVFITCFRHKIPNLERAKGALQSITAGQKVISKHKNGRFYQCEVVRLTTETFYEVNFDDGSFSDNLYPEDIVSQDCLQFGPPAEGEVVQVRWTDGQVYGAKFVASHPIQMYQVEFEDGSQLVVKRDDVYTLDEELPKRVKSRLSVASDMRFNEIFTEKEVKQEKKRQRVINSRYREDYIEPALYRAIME
An asterisk follows results filed as active; ? = inconclusive; . = not tested or not shown; [ ] = remark or other dose. Unless noted, calls come from the whole dose curve; as a rule, active = well fitted inhibition curve with a large enough effect; inconclusive = small, poorly fitted or top-dose-only effect; inactive = no such curve, though single readings can be large or run the other way.

SMILES | G9a inh | Six1-Eya2 inh | BAZ2B inh | CtBP-E1A blk | HP1b chromo inh | JMJD2A Tudor
CN(c1ccc(O)cc1)c1nc(-c2ccccc2)cs1 | ? | -21 | 50µM* | 0 | -8% | -24%
O=C1/C(=C/c2ccncc2)SC(=S)N1Cc1ccccc1 | . | -12 | 11µM* | -13 | 45µM* | 25µM*
Cc1ccc(NS(=O)(=O)c2ccc3c(c2)N(C)C(=O)CO3)cc1C | . | . | . | . | . | -3%
CCOC(=O)c1c(NC(=O)c2cc(-c3cccc(OC)c3)on2)sc2c1CCCC2 | 8.9µM* | . | -1% | . | ? | 3%
O=C(CCc1ccc(Oc2cc([N+](=O)[O-])cc([N+](=O)[O-])c2)cc1)N1CCCCCC1 | ? | ? | 25µM* | -23 | ? | 40µM*
CCOc1ccccc1CN1CCN(S(=O)(=O)c2ccccc2)CC1 | 16%[59 µM] | . | 8% | . | 64% | -7%
C[C@H]1CN([C@@H](C)CO)S(=O)(=O)c2ccc(/C=C/c3ccccc3)cc2O[C@H]1CN(C)C(=O)NC1CCCCC1 | . | -10 | . | -7 | . | .
COc1ccc2nc(S(=O)Cc3ncc(C)c(OC)c3C)[nH]c2c1 (stereo not given) | 1.4µM* | 0 | 32µM* | -6 | 14µM* | 28µM*
COc1ccccc1-n1c(-c2cccnc2)n[nH]c1=S | 3.2µM* | 2 | 12% | -1 | 16% | 4.5µM*
O=C(Nc1ccc(Cl)cc1F)C1CCCN(C2=NS(=O)(=O)c3ccccc32)C1 (stereo not given) | 50µM* | -7 | 13% | -22 | 22% | -18%
CCN1CCc2c(sc(NC(=O)c3ccc(S(=O)(=O)N4CCOCC4)cc3)c2C(N)=O)C1 | 56µM* | -2 | -4% | -3 | 26% | -17%
Cc1ccc(NC(=O)N2CCCc3ccccc32)cc1 | 6% | 7 | 8% | -1 | -21% | -29%
COc1ccc(NC(=O)c2c(NCc3sccc3C)sc3c2CCCC3)c(OC)c1 | 14µM* | . | ? | . | ? | ?
C=CC[n+]1c(-c2ccc(OC)cc2)csc1NNC(=O)Nc1ccccc1 | 14µM* | -14 | 10µM* | -4 | -34% | 50µM*
Cc1ccc(-n2nc(C(=O)Nc3ccc(Br)cc3C)c(=O)n(C)c2=O)cc1 | -1%[59 µM] | . | -1% | . | 19%[57 µM] | -5%
N#C/C(=C/c1ccc(OCc2ccccc2)cc1)C(=O)NC1CCCCC1 | 14%[59 µM] | 3 | 0% | -1 | 48% | -43%
COc1ccc(Cc2nnc(Nc3ccccc3)s2)cc1Br | 12% | 2 | -3% | . | 34% | -20%
CCOC(=O)c1cc(CC)sc1N1C(=O)CC(Sc2ncccc2C(=O)O)C1=O (stereo not given) | 25µM* | 0 | -22% | 7 | 54% | -6%
COc1ccc([C@]23Cc4ccccc4C(O2)c2c(cc(C)n(Cc4ccccc4)c2=O)O3)cc1 | 9%[2.33 µM] | . | ? | . | . | .
O=C1c2ccccc2C(=O)N1CCSc1ncn[nH]1 | -9%[59 µM] | -16 | 49% | 10 | 42% | -2%
O=S(=O)(c1ccccc1)c1nc(Nc2ccccc2N2CCOCC2)sc1Cl | 25µM* | -8 | -37% | -6 | ? | 32µM*
CCOC(=O)C1(C)CCCCCN1C(=O)/C=C/c1ccccc1 (stereo not given) | . | 0 | . | 0 | . | .
CCOc1ccccc1NC(=O)c1ccc(S(=O)(=O)N2CCOCC2)cc1 | 0% | -3 | 2% | 4 | 40% | -5%
C=CC[n+]1c(/C=C/c2ccc(OC(C)=O)c(OC)c2)ccc2ccccc21 | 79µM* | -2 | -7% | . | 39% | 2%
Cc1cccc(N(CC(=O)NC2CCCC2)C(=O)CS(=O)CC(=O)Nc2ccc3c(c2)OCO3)c1C (stereo not given) | 7.9µM* | -3 | -11% | -5 | 33% | -12%[57.1 µM]
SMILES | G9a inh | Six1-Eya2 inh | BAZ2B inh | CtBP-E1A blk | HP1b chromo inh | JMJD2A Tudor
Cc1cc(-n2nc3ccc(Cl)cc3n2)c(O)c(C(C)(C)C)c1 | 2%[12.7 µM] | . | . | . | . | .
N=c1n(CCO)c2ccccc2n1CCOc1ccccc1 | -3% | -3 | -6% | 0 | 90% | 5%
Cc1coc2c1C(=O)C(=O)c1c-2ccc2c(C)cccc12 | ? | ? | 35µM* | ? | ? | 35µM*
Cc1ccc([N+](=O)[O-])cc1S(=O)(=O)N1CCC(C)CC1 | 56µM* | -6 | -31% | . | ? | -14%[11.4 µM]
S=c1[nH]nc(-c2ccc3ccccc3n2)n1-c1ccccc1 | 1.6µM* | 5 | -1% | 12 | 27% | ?
N#C/C(C(=O)c1ccccc1)=C1/SC=C(N)N1c1ccccc1 | ? | . | 45µM* | . | . | .
CCCNC(=O)COC(=O)/C=C/c1ccc(C)o1 | 50µM* | 4 | -16% | -19 | 23% | -15%
O=C(Nc1ccc2c(c1)OCO2)C1Cc2c(-c3ccccc3Oc3ccccc3)ccnc2O1 (stereo not given) | . | -26 | . | -24 | . | .
Clc1ccc(C2Nc3cccc4cccc(c34)N2)c(Cl)c1 | . | -24 | . | -18 | ? | 35µM*
O=C1NCCN/C1=C\C(=O)c1ccc(Br)cc1 | 50µM* | -2 | -16% | . | 11% | -25%
COC(=O)c1c(NC(=O)/C=C/c2ccc(OC)c(OC)c2)sc2c1CCC2 | -8%[59 µM] | . | -1% | . | 1% | -11%
Cc1ccc(S(=O)(=O)N2CCN(Cc3ccccc3)CC2)cc1 | 19% | 0 | 2% | 6 | 67% | 2%
N#CC1=C(SCc2ccccc2)NC(=O)CC1c1ccc(O)cc1 (stereo not given) | -14%[12.7 µM] | 0 | 6% | 3 | 10% | -12%
CCCCNS(=O)(=O)c1ccc2nc(SCC(=O)N3CC(C)OC(C)C3)[nH]c2c1 (stereo not given) | ? | 3 | 5% | 2 | 2% | -1%
CC(C1CC2CCC1C2)n1c(-c2ccco2)n[nH]c1=S (stereo not given) | 2.2µM* | -4 | ? | -21 | ? | 20µM*
COc1cccc(-c2nnc(SCC(=O)Nc3cc(C)on3)n2C)c1 | 50µM* | 4 | -2% | 4 | 17% | -4%
Cc1nc(-c2ccccc2)cs1 | 1% | 4 | 2% | 6 | 20% | -5%
Cn1nc(C(=O)Nc2cccnc2)c2ccccc2c1=O | -6%[12.7 µM] | ? | -4% | ? | 21% | 7%
COc1ccc2[nH]c(=O)c(C(c3nnnn3CC3CCCO3)N3CCc4ccccc4C3)cc2c1 (stereo not given) | ? | 0 | -39% | -8 | 38% | -16%
Cc1c(-n2c(-c3ccccc3Cl)n[nH]c2=S)c(=O)n(-c2ccccc2)n1C | 45µM* | 5 | ? | 6 | 50% | ?
Nc1c2c(nc3ccccc13)N(C1CCCCC1)CC2 | ? | -3 | ? | 6 | -18% | 7.1µM*
Cc1c(C(=O)O)nn(-c2ccccc2)c(=O)c1C#N | ? | 2 | 9% | 3 | 16% | -18%

From PubChem BioAssay
